Results reported in PubChem BioAssay.
Several values for one entry are separate records, joined by “and”; a condition that tells them apart may be missing. Equal entries are not always repeated. Records with an inconclusive call do not appear. Where a structure was tested more than once in an assay, its records may differ in their call. Activity calls are given as the source filed them. Cut-off read from the data, not from the text of the source, unless noted: active = inhibition above about 80%; inactive = the rest.

Legend:
[1] = growth inhibition of DIPG glioma cells, dose response, cell-based, SU-DIPG-XIII, MIPE4.0, CellTiter-Glo, qHTS (AID 1347061; cut-off not given, nearly all actives have AC50 up to about 37 µM;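 note: cells exposed to compound for 48 hours before readout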); settings: SU-DIPG-XIII viability, CellTiter-Glo ATP luminescence
[2] = growth inhibition of DIPG glioma cells, dose response, cell-based, JHH-DIPG-1, MIPE4.0, CellTiter-Glo, qHTS (AID 1347062; cut-off not given, nearly all actives have AC50 up to about 27 µM); settings: JHH-DIPG-1 viability, CellTiter-Glo ATP luminescence
[3] = viability loss in pontine glioma line – cell-based, SU-DIPG-XXV, MIPE5.0, CellTiter-Glo, qHTS, dose response (AID 1347065; cut-off not given, nearly all actives have AC50 up to about 26 µM;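 note: cells exposed to compound for 48 hours before ATP readout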); settings: CellTiter-Glo ATP luminescence
[4] = SU-DIPG-VI glioma cell viability, MIPE4.0 library, CellTiter-Glo luminescence, qHTS (AID 1347066; cut-off not given, nearly all actives have AC50 up to about 30 µM;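 note: cells exposed to compound for 48 hours before readout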); settings: CellTiter-Glo ATP luminescence
[5] = JHH-DIPG-1 glioma cell viability, MIPE5.0 library, CellTiter-Glo luminescence, qHTS (AID 1347067; cut-off not given, nearly all actives have AC50 up to about 26 µM;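 note: cells exposed to compound for 48 hours before readout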); settings: JHH-DIPG-1 glioma viability, CellTiter-Glo ATP luminescence
[6] = SU-DIPG-XXV glioma cell viability, MIPE5.0 library, qHTS (AID 1347068; cut-off not given, nearly all actives have IC50 up to about 30 µM)
[7] = sensitizers of A549 cells to miR-34 induction, primary screen, imaging, A549 dox-inducible miR-34, nuclei and caspase counts (AID 1347080;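 active = compounds whose cell count with miR-34 switched on is under 0.7 times the count with it off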); settings: A549 miR-34 inducible, Hoechst nuclei count, 48 h
[8] = LFS_MB_P medulloblastoma growth inhibition, cell-based, chromothripsis tumors, cisplatin or BGB combos (AID 1671449); settings: LFS_MB_P medulloblastoma cells;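 note: cells exposed for 96 hours; 0% = vehicle DMSO and 100% = killing by high DMSO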
[9] = HDN33 neuroblastoma growth inhibition, cell-based, chromothripsis tumors, cisplatin or BGB combos (AID 1671450); settings: HDN33 neuroblastoma cells, stronger effect = higher value;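 note: cells exposed to compound for four days; 0% = vehicle DMSO and 100% = cell killing by high DMSO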
[10] = ICB984 medulloblastoma cell growth inhibition, synergistic combos for chromothripsis tumors, cisplatin or BGB combos (AID 1671451; call rule not given here;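 note: cells exposed for 96 hours before readout; 0% = vehicle DMSO and 100% = killing by high DMSO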); settings: ICB984 medulloblastoma cells, drug combinations, stronger effect = higher value
[11] = LFS_MB_1R medulloblastoma cell growth inhibition, synergistic combos for chromothripsis tumors, cisplatin or BGB combos (AID 1671452); settings: LFS_MB_1R medulloblastoma cells, stronger effect = higher value;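 note: cells exposed for 96 hours before readout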
[12] = HTB85 osteosarcoma cell growth inhibition, synergistic combos for chromothripsis tumors, BGB or cisplatin IC20 combos (AID 1671453); settings: HTB85 osteosarcoma cells, drug combinations, stronger effect = higher value;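 note: cells exposed for 96 hours before readout; 0% = vehicle DMSO and 100% = high DMSO killing control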
[13] = MDA-MB-436 breast carcinoma cell growth inhibition, synergistic combos for chromothripsis tumors, BGB or cisplatin combos (AID 1671458; call rule not given here;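 note: cells exposed for 96 hours; 0% = vehicle DMSO and 100% = killing by high DMSO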); settings: MDA-MB-436 breast carcinoma growth inhibition, drug combinations, stronger effect = higher value
[14] = growth inhibition of BT084 medulloblastoma cells, cell-based, ICGC_MB145, cisplatin and BGB IC40 combos (AID 1671461); settings: drug combinations, stronger effect = higher value;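 note: cells exposed to drugs for 96 hours; 0% = vehicle DMSO and 100% = high DMSO full killing control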
[15] = growth inhibition of RCMB18 medulloblastoma cells, cell-based, cisplatin and BGB IC40 combos (AID 1671462); settings: stronger effect = higher value;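 note: cells exposed to compound for four days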
[16] = growth inhibition of CRL1545 osteosarcoma cells, cell-based, cisplatin and BGB IC20 combos (AID 1671464); settings: stronger effect = higher value;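 note: cells exposed to compound for 96 hours before readout; 0% = vehicle DMSO and 100% = high DMSO killing control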
[17] = measured here: combination with BGB IC40, at 0.05 µM
[18] = measured here: with BGB IC20 combination, at 0.5 µM
[19] = measured here: with cisplatin IC20 combination, at 0.5 µM
[20] = measured here: combination with cisplatin, at 0.5 µM

What does the source list for `COc1ccc(Cc2nccc3cc(OC)c(OC)cc23)cc1OC`?
outcome [1]: inactive; outcome [2]: inactive; outcome [3]: inactive; outcome [4]: inactive

Which outcome [1] does the source give for `O=C(NC[C@H]1CN(c2ccc(N3CCOCC3=O)cc2)C(=O)O1)c1ccc(Cl)s1` here?
Its outcome is “inactive”.

What about the outcome [2] of the same molecule?
Its outcome is “inactive”.

What about the outcome [4] of the same molecule?
The outcome was “inactive”.

What about the outcome [5] of the same molecule?
The outcome was “inactive”.

And the outcome [6]?
Its outcome is “inactive”.

What does the source list for `CC(C)(C)C(=O)Oc1ccc2c(c1)nc(NC(=O)c1cccc([N+](=O)[O-])c1)n2CCCO`?
outcome [1]: inactive; outcome [2]: inactive; outcome [4]: inactive; outcome [5]: inactive; outcome [6]: inactive

With `OC[C@H](Cc1ccccc1)Nc1nc(Oc2ccc3c(c2)CCC3)nc2c1ncn2Cc1ccc(-c2ccccc2)cc1` as the molecule, how does the outcome [1] read?
Its outcome is “inactive”.

And the outcome [2]?
The outcome was “inactive”.

And the outcome [4]?
Its outcome is “inactive”.

And the outcome [6]?
The outcome was “inactive”.

For `OCc1ccc(-c2nn(Cc3ccccc3)c3ccccc23)o1`, which outcome [1] is on record?
The outcome was “inactive”.

What about the outcome [2] of the same molecule?
Its outcome is “inactive”.

And the outcome [4]?
The outcome was “inactive”.

And the AC50 [5]?
Its AC50 is 23.5 µM (active).

And the outcome [6]?
The outcome was “inactive”.

And the fold change ([7]; stronger effect = lower value, cell number ratio, induced over uninduced)?
Its fold change is 0.905 (inactive) and 0.927 (inactive) and 0.926 (inactive).

What about the fold change ([7]; measured here: relative caspase fold change +Dox/-Dox) of the same molecule?
Its fold change is 1.2 and 0.954 and 0.941.

What about the cell count ([7]; measured here: total cells with miR-34 induction, stronger effect = lower value) of the same molecule?
Its cell count is 5070 and 1870 and 4400.

And the cell count ([7]; measured here: total cells without miR-34 induction)?
Its cell count is 5600 and 2020 and 4750.

Which outcome [1] does the source give for `O=C(OCC#CCSc1nnc(-c2cccc3ccccc23)o1)c1cc2ccccc2s1` here?
Its outcome is “inactive”.

What about the outcome [2] of the same molecule?
Its outcome is “inactive”.

And the outcome [4]?
The outcome was “inactive”.

For `CCCCC(=O)O[C@]1(C(=O)CO)[C@H](C)C[C@H]2[C@@H]3CCC4=CC(=O)C=C[C@]4(C)[C@@]3(F)[C@@H](O)C[C@@]21C`, which outcome [1] is on record?
The outcome was “inactive”.

And the outcome [2]?
Its outcome is “inactive”.

And the outcome [4]?
The outcome was “inactive”.

Which results are given for `Cc1cnc(CNC(=O)c2c(=O)c3ccc(N4CCCN(C)CC4)nc3n3c2sc2ccccc23)cn1`?
outcome [1]: inactive; outcome [2]: inactive; outcome [3]: inactive; outcome [4]: inactive; outcome [6]: inactive; inhibition ([8]; at 0.5 µM, stronger effect = higher value): -32.6% (inactive) and -19.8% (inactive); inhibition ([8]; measured here: combination with BGB IC20, at 0.005 µM): -4.81% and -24.5%; inhibition ([8]; measured here: combination with BGB IC40, at 0.005 µM): -1.91% and -28.2%; inhibition [8, 17]: 0.537% and -10.1%; inhibition ([8]; measured here: combination with cisplatin, at 0.5 µM, stronger effect = higher value): -27% and -20.6%; inhibition ([8]; measured here: combination with cisplatin, at 5 µM, stronger effect = higher value): 126% and 65.2%; inhibition ([9]; BGB combo, at 5 µM): 99.9% and 61.4%; inhibition ([9]; at 0.5 µM): 53.7% (inactive) and 26.5% (inactive); inhibition ([9]; cisplatin combo, at 5 µM): 99.9% and 78%; inhibition [9, 18]: 51.6% and 27.6%; inhibition [9, 19]: 44.8% and 18.7%; inhibition ([9]; single agent, at 5 µM): 99.9% and 80.2%; inhibition ([10]; BGB IC20 combo, at 0.005 µM): 94.7% and -37.9%; inhibition ([10]; BGB IC40 combo, at 0.005 µM): 92.8% and -33.4%; inhibition ([10]; BGB IC40 combo, at 0.05 µM): 102%; inhibition ([10]; at 0.5 µM): -35% (inactive) and -18.1% (inactive); inhibition ([10]; cisplatin combo, at 0.05 µM): 102%; inhibition ([10]; cisplatin combo, at 0.5 µM): -48.5% and -27.9%; inhibition ([10]; cisplatin combo, at 5 µM): -21.1% and -37.3%; inhibition ([10]; measured here: 5 uM single agent, at 5 µM): -8.37% and -11.6%; inhibition ([11]; at 0.5 µM): 6.38% (inactive) and -24.6% (inactive); inhibition [11, 17]: -8.97% and -9.02%; inhibition [11, 20]: 91.9% and 6.04%; inhibition ([11]; measured here: combination with cisplatin, at 5 µM): 104% and 102%; inhibition ([12]; at 0.5 µM): 6.45% (inactive) and -21.5% (inactive); inhibition ([12]; measured here: with BGB IC20, at 0.5 µM): 2.27% and -44.5%; inhibition ([12]; measured here: with BGB IC20, at 5 µM): 100% and 39.1%; inhibition ([12]; measured here: with cisplatin IC20, at 0.5 µM): -0.545% and -23%; inhibition ([12]; measured here: with cisplatin IC20, at 5 µM): 99.9% and 26.3%; inhibition ([12]; single agent, at 5 µM): 100% and 41.7%; inhibition ([13]; at 0.5 µM): 29.4% (inactive) and 4.69% (inactive); inhibition ([13]; measured here: BGB combination, at 0.5 µM): 10.6% and -16.3%; inhibition ([13]; measured here: BGB combination, at 5 µM): 103% and -17.9%; inhibition ([13]; measured here: cisplatin combination, at 0.5 µM): 20.7% and -11.9%; inhibition ([13]; measured here: cisplatin combination, at 5 µM): 102% and 14.1%; inhibition ([14]; at 0.5 µM): -18.1% (inactive) and -56.2% (inactive); inhibition ([14]; cisplatin combination, at 0.5 µM): 18.1% and -29.3%; inhibition ([14]; cisplatin combination, at 5 µM): 108% and 82.2%; inhibition ([14]; measured here: BGB IC40 combination 0.05 uM, at 0.05 µM): 77.5% and -15.1%; inhibition ([14]; single agent, at 5 µM): 106% and -74.4%; inhibition ([15]; at 0.5 µM): 85.6% (active) and -19.4% (inactive); inhibition ([15]; cisplatin combo, at 5 µM): 101% and 100%; inhibition ([15]; measured here: BGB IC40 combination, at 0.05 µM): -21.6% and -12.2%; inhibition [15, 20]: 95.7% and -7.59%; inhibition ([15]; single agent, at 5 µM): 101%; inhibition ([16]; at 0.5 µM): 38.3% (inactive) and -17.2% (inactive); inhibition [16, 18]: 36.7% and -12.7%; inhibition [16, 19]: 39% and -19.4%; inhibition ([16]; single agent, at 0.05 µM): 2.42% and -7.19%; inhibition ([16]; single agent, at 5 µM): 99.9%
